# From PubChem BioAssay (NCI)
# The panel holds about 83,000 compounds, 20% with a hit somewhere; the sample as a whole holds those more often.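 Growth was measured after 48 h exposure to one concentration of compound in 96-well plates. Values under 10 count as active.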 Values without a mark were called inactive.
# Tested on: MDA-MB-468 breast
# Assay: NCI-60 one-dose screen, 48 h (100 = growth as untreated, 0 = no growth, -100 = all killed)
# Conditions: 10 µM unless noted
row,Structure (SMILES),growth [%]
1,COc1cc(-c2cc(-c3ccc(C)cc3)nc3nc(N)[nH]c(=O)c23)ccc1Oc1ccnc2cc(Cl)ccc12,52.3
2,Cc1cccc(NCc2cn(-c3ccc(C(=O)O)cc3)nc2-c2ccc(C(=O)O)cc2)n1,101
3,c1ccc(-c2nc(Nc3nccnn3)c3ccccc3n2)cc1,83.5
